Screens deposited in PubChem BioAssay by Sanford-Burnham Center for Chemical Genomics.
Artemis inh: Artemis endonuclease inhibitors, primary screen, biochemical, fluorescence intensity, FAM/BHQ-1 hairpin substrate; inhibition, % at 10 µM; hit rate 0.78% among 30,000; Protein artemis (Homo sapiens), Q96SD1; recombinant Artemis, quenched FAM hairpin cleavage fluorescence; AID 686954, 2013;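 active = at 10 µM dose, at least 30% inhibition, measured as corrected fluorescence normalized to stimulator and neutral control wells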
* = called active by the depositor. This is one part of a sample in which hits are shown more often than they occur.

SMILES	Artemis inh
COCCCn1c(N)c(C(=O)OCCOC)c2nc3ccccc3nc21	38.0*
CC(C)OCCCNC(=O)c1c(N)n(Cc2cccs2)c2nc3ccccc3nc12	14.6
CCOC(=O)c1ccc(N2C(=O)CC(N3CCC(C#N)(c4ccccc4)CC3)C2=O)cc1 (configuration not stated)	3.7
OC1(CN2CCOCC2)C2CC3CC(C2)CC1C3 (configuration not stated)	0.1
COc1cccc(-n2c(O)c(C=NCCN3CCOCC3)c(=O)[nH]c2=O)c1	-4.3
C#CCNc1ccncc1S(=O)(=O)NC(=O)NC(C)C	-4.7
COc1ccc(Nc2ncc(C(=O)N3CCC4(CC3)OCCO4)c3ccccc23)cc1	3.9
Cc1ccc(C)c(C2(O)CC(C)N(C)CC2C)c1 (configuration not stated)	0.1
COCCOC(=O)c1c(N)n(Cc2ccco2)c2nc3ccccc3nc12	18.1
CC(C)OC(=O)c1c(N)n(Cc2ccco2)c2nc3ccccc3nc12	5.2
CC(C)N1C(=O)CC2(CC[N+](C)(CCOC(=O)C(O)(c3ccccc3)c3ccccc3)CC2)C1=O (configuration not stated)	-3.8
COC(=O)CCCNC(=O)CN1CC(c2ccccc2)CC1=O (configuration not stated)	-0.3
COc1ccc(OCC(=O)N2CCN(CC3CC4C=CC3C4)CC2)cc1 (configuration not stated)	-3.8
CCOC(=O)c1c(N)n(CCCOC(=O)c2ccco2)c2nc3ccccc3nc12	24.6
Nc1c(C(=O)NC2CCCC2)c2nc3ccccc3nc2n1CC1CCCO1 (configuration not stated)	30.6*
N=c1c[n+](CC23CC4CC(CC(C4)C2)C3)[n-]o1	0.3
CC(=O)c1ccc2c(c1)C1C(Cl)C(Sc3ccccc3[N+](=O)[O-])CC1C(c1ccccc1[N+](=O)[O-])N2 (configuration not stated)	31.0*
Cc1ccc(-n2c(O)c(C=NC3CCCC3)c(=O)[nH]c2=O)c(C)c1	4.3
O=c1cccc2n1CC1CC2CN(c2ncnc3c2cnn3-c2ccc(Cl)cc2)C1 (configuration not stated)	-2.1
OCCOCC#CCN1CCOCC1	-3.5
Cc1nc2c(=O)n(C)c(=O)nc-2n(C)n1	78.4*
CCOC(=O)[C@]1(C#N)[C@@H]2C=CC(C(C)=O)=CN2[C@@H](C(N)=O)[C@@H]1c1ccsc1	3.4
COCCOC(=O)c1c(N)n(Cc2ccc(OC)cc2)c2nc3ccccc3nc12	10.1
Cc1ccc(-n2c(O)c(C=NC3CCCCC3N)c(=O)[nH]c2=O)cc1C (configuration not stated)	1.2
COC(=O)c1c(N)n(Cc2ccc(OC)cc2)c2nc3ccccc3nc12	31.0*
